Assay results reported in PubChem BioAssay AID1159580 (chemical genetic matrix, 2015).
The campaign covered roughly 5,500 compounds. About 2,000 (36%) were called active. About 18% were inconclusive and are not listed. Some of the results follow. A number with no mark means an inactive call. Rule as the data show it: active = normalized growth mostly below about 0.91 (no sharp cut-off); inconclusive = no clear call, values can overlap the other calls; inactive = mostly above about 0.92.

Assay: chemical genetic growth profiling, strain panel (AID 1159580);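 also: tested at 20 µM; growth read once vehicle control cultures reached saturation at 30 °C; 1 = growth at the plate median or of vehicle wells; lower values mean less growth of the strain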
Conditions: growth OD
[1] = S. cerevisiae deletion strains, locus YDL101C, strain DUN1, active compounds read low
[2] = S. cerevisiae deletion strains, locus YHR030C, strain SLT2, active compounds read low
[3] = S. cerevisiae deletion strains, locus YAL013W, strain DEP1, active compounds read low
[4] = S. cerevisiae deletion strains, locus YBR229C, strain ROT2, active compounds read low
[5] = S. cerevisiae deletion strains, locus YDL134C, strain PPH21, active compounds read low
[6] = S. cerevisiae deletion strains, locus YDR150W, strain NUM1, active compounds read low
[7] = S. cerevisiae deletion strains, locus YEL061C, strain CIN8, active compounds read low
[8] = S. cerevisiae deletion strains, locus YGR078C, strain PAC10, active compounds read low
[9] = S. cerevisiae deletion strains, locus YHR087W, strain rtc3, active compounds read low
[10] = S. cerevisiae deletion strains, locus YJL187C, strain SWE1, active compounds read low
[11] = S. cerevisiae deletion strains, locus YJR043C, strain POL32, active compounds read low
[12] = S. cerevisiae deletion strains, locus YJR075W, strain HOC1, active compounds read low
[13] = S. cerevisiae deletion strains, locus YKL190W, strain CNB1, active compounds read low
[14] = S. cerevisiae deletion strains, locus YLR039C, strain RIC1, active compounds read low
[15] = S. cerevisiae deletion strains, locus YLR058C, strain SHM2 (second series), active compounds read low
[16] = S. cerevisiae deletion strains, locus YLR085C, strain ARP6, active compounds read low
[17] = S. cerevisiae deletion strains, locus YLR262C, strain YPT6, active compounds read low
[18] = S. cerevisiae deletion strains, locus YML094W, strain GIM5, active compounds read low
[19] = S. cerevisiae deletion strains, locus YMR219W, strain ESC1, active compounds read low
[20] = S. cerevisiae deletion strains, locus YMR263W, strain SAP30, active compounds read low
[21] = S. cerevisiae deletion strains, locus YMR307W, strain GAS1, active compounds read low
[22] = S. cerevisiae deletion strains, locus YNL153C, strain GIM3, active compounds read low
[23] = S. cerevisiae deletion strains, locus YNL298W, strain CLA4 (second series), active compounds read low
[24] = S. cerevisiae deletion strains, locus YNL322C, strain KRE1, active compounds read low
[25] = S. cerevisiae deletion strains, locus YNR030W, strain Alg12, active compounds read low
[26] = S. cerevisiae deletion strains, locus YPL055C, strain LGE1, active compounds read low
[27] = S. cerevisiae deletion strains, locus YPL241C, strain CIN2, active compounds read low
[28] = S. cerevisiae deletion strains, locus YPR135W, strain CTF4, active compounds read low

Compound `Cc1cc(-c2onc(C)c2C(=O)Sc2ccccc2)no1` has a normalized growth (S. cerevisiae deletion strains, locus YAR019C, strain CDC15, active compounds read low) of 0.941, a normalized growth (S. cerevisiae deletion strains, locus YBL105C, strain PKC1, active compounds read low) of 0.963 and a normalized growth (S. cerevisiae deletion strains, locus YBR135W, strain CKS1, active compounds read low) of 0.939. The normalized growth (S. cerevisiae deletion strains, locus YBR136W, strain MEC1, active compounds read low) was 0.961, the normalized growth (S. cerevisiae deletion strains, locus YBR160W, strain CDC28, active compounds read low) was 0.954 and the normalized growth (S. cerevisiae deletion strains, locus YDL017W, strain CDC7, active compounds read low) was 0.957. For the same compound, the normalized growth (S. cerevisiae deletion strains, locus YDL028C, strain MPS1, active compounds read low) was 0.958, the normalized growth [1] was 0.959 and the normalized growth (S. cerevisiae deletion strains, locus YDL108W, strain KIN28, active compounds read low) was 0.962. For the same compound, the normalized growth (S. cerevisiae deletion strains, locus YDL132W, strain cdc53, active compounds read low) was 0.926, the normalized growth (S. cerevisiae deletion strains, locus YDL214C, strain PRR2, active compounds read low) was 0.826 and the normalized growth (S. cerevisiae deletion strains, locus YDR052C, strain DBF4, active compounds read low) was 0.971. It also gave a normalized growth (S. cerevisiae deletion strains, locus YDR054C, strain cdc34, active compounds read low) of 0.918, a normalized growth (S. cerevisiae deletion strains, locus YDR226W, strain ADK1, active compounds read low) of 0.954 and a normalized growth (S. cerevisiae deletion strains, locus YDR477W, strain SNF1, active compounds read low) of 0.811. The normalized growth (S. cerevisiae deletion strains, locus YER123W, strain YCK3, active compounds read low) was 0.736, the normalized growth (S. cerevisiae deletion strains, locus YER133W, strain GLC7, active compounds read low) was 0.823 and the normalized growth (S. cerevisiae deletion strains, locus YFL009W, strain cdc4, active compounds read low) was 0.921. The normalized growth (S. cerevisiae deletion strains, locus YFL029C, strain CAK1, active compounds read low) was 0.921, the normalized growth (S. cerevisiae deletion strains, locus YFR003C, strain YPI1, active compounds read low) was 0.958 and the normalized growth (S. cerevisiae deletion strains, locus YFR019W, strain FAB1, active compounds read low) was 0.909. The normalized growth (S. cerevisiae deletion strains, locus YFR028C, strain CDC14, active compounds read low) was 0.96, the normalized growth (S. cerevisiae deletion strains, locus YGR040W, strain KSS1, active compounds read low) was 0.852 and the normalized growth (S. cerevisiae deletion strains, locus YGR052W, strain FMP48, active compounds read low) was 0.81. The normalized growth (S. cerevisiae deletion strains, locus YGR092W, strain DBF2, active compounds read low) was 0.705, the normalized growth [2] was 0.743 (active) and the normalized growth (S. cerevisiae deletion strains, locus YHR079C, strain IRE1, active compounds read low) was 0.704. The normalized growth (S. cerevisiae deletion strains, locus YHR082C, strain KSP1, active compounds read low) was 0.901, the normalized growth (S. cerevisiae deletion strains, locus YHR205W, strain SCH9, active compounds read low) was 0.657 and the normalized growth (S. cerevisiae deletion strains, locus YIL147C, strain SLN1, active compounds read low) was 0.958. The normalized growth (S. cerevisiae deletion strains, locus YJL095W, strain BCK1, active compounds read low) was 0.704, the normalized growth (S. cerevisiae deletion strains, locus YJL128C, strain PBS2, active compounds read low) was 0.888 and the normalized growth (S. cerevisiae deletion strains, locus YJL157C, strain FAR1, active compounds read low) was 0.819. The normalized growth (S. cerevisiae deletion strains, locus YJR016C, strain ILV3, active compounds read low) was 0.944, the normalized growth (S. cerevisiae deletion strains, locus YJR066W, strain TOR1 (second series), active compounds read low) was 0.708 and the normalized growth (S. cerevisiae deletion strains, locus YJR066W, strain TOR1, active compounds read low) was 0.892. The normalized growth (S. cerevisiae deletion strains, locus YKL048C, strain ELM1, active compounds read low) was 0.942, the normalized growth (S. cerevisiae deletion strains, locus YKL067W, strain YNK1, active compounds read low) was 0.824 and the normalized growth (S. cerevisiae deletion strains, locus YKL101W, strain HSL1, active compounds read low) was 0.881. The normalized growth (S. cerevisiae deletion strains, locus YKL193C, strain SDS22, active compounds read low) was 0.942, the normalized growth (S. cerevisiae deletion strains, locus YKL203C, strain TOR2, active compounds read low) was 0.885 and the normalized growth (S. cerevisiae deletion strains, locus YLR113W, strain HOG1, active compounds read low) was 0.453 (active). It also gave a normalized growth (S. cerevisiae deletion strains, locus YLR133W, strain CKI1, active compounds read low) of 0.867, a normalized growth (S. cerevisiae deletion strains, locus YLR403W, strain SFP1, active compounds read low) of 0.794 and a normalized growth (S. cerevisiae deletion strains, locus YML070W, strain DAK1, active compounds read low) of 0.829. The normalized growth (S. cerevisiae deletion strains, locus YMR001C, strain CDC5, active compounds read low) was 0.935, the normalized growth (S. cerevisiae deletion strains, locus YMR205C, strain PFK2 (second series), active compounds read low) was 0.87 and the normalized growth (S. cerevisiae deletion strains, locus YMR277W, strain FCP1, active compounds read low) was 0.925. The normalized growth (S. cerevisiae deletion strains, locus YNL006W, strain LST8, active compounds read low) was 0.962, the normalized growth (S. cerevisiae deletion strains, locus YNL020C, strain ARK1, active compounds read low) was 0.846 and the normalized growth (S. cerevisiae deletion strains, locus YNL161W, strain CBK1, active compounds read low) was 0.947. It also gave a normalized growth (S. cerevisiae deletion strains, locus YNL183C, strain NPR1, active compounds read low) of 0.68, a normalized growth (S. cerevisiae deletion strains, locus YNL207W, strain RIO2, active compounds read low) of 0.947 and a normalized growth (S. cerevisiae deletion strains, locus YNL222W, strain SSU72, active compounds read low) of 0.943. The normalized growth (S. cerevisiae deletion strains, locus YNL307C, strain MCK1 (second series), active compounds read low) was 0.802, the normalized growth (S. cerevisiae deletion strains, locus YOL078W, strain AVO1, active compounds read low) was 0.918 and the normalized growth (S. cerevisiae deletion strains, locus YOL136C, strain PFK27, active compounds read low) was 0.843. For the same compound, the normalized growth (S. cerevisiae deletion strains, locus YOR061W, strain CKA2, active compounds read low) was 0.859, the normalized growth (S. cerevisiae deletion strains, locus YOR119C, strain RIO1, active compounds read low) was 0.836 and the normalized growth (S. cerevisiae deletion strains, locus YOR231W, strain MKK1, active compounds read low) was 0.75. For the same compound, the normalized growth (S. cerevisiae deletion strains, locus YOR329C, strain SCD5, active compounds read low) was 0.95, the normalized growth (S. cerevisiae deletion strains, locus YPL031C, strain PHO85, active compounds read low) was 0.783 and the normalized growth (S. cerevisiae deletion strains, locus YPL153C, strain RAD53, active compounds read low) was 0.756. For the same compound, the normalized growth (S. cerevisiae deletion strains, locus YPL204W, strain HRR25, active compounds read low) was 0.805, the normalized growth (S. cerevisiae deletion strains, locus YPL209C, strain IPL1, active compounds read low) was 0.944 and the normalized growth (S. cerevisiae deletion strains, locus YPL256C, strain CLN2, active compounds read low) was 0.695 (active). For the same compound, the normalized growth (S. cerevisiae deletion strains, locus YPR025C, strain CCL1, active compounds read low) was 0.956, the normalized growth (S. cerevisiae deletion strains, locus YPR106W, strain ISR1, active compounds read low) was 0.973 and the normalized growth (S. cerevisiae deletion strains, locus YPR111W, strain DBF20, active compounds read low) was 0.97. The normalized growth (S. cerevisiae deletion strains, strain NNK1, active compounds read low) was 0.953 and the normalized growth (S. cerevisiae deletion strains, strain TSCII, active compounds read low) was 0.93.
Compound `CSc1cc(C(F)(F)F)cc(SC)c1SC` has a normalized growth [3] of 0.993, a normalized growth [4] of 0.975 and a normalized growth [1] of 0.992. The normalized growth [5] was 0.909 (active), the normalized growth [6] was 1.01 and the normalized growth [7] was 0.987. For the same compound, the normalized growth [8] was 0.981, the normalized growth [2] was 0.678 (active) and the normalized growth [9] was 0.953. For the same compound, the normalized growth [10] was 0.986, the normalized growth [11] was 0.988 and the normalized growth [12] was 0.945. The normalized growth [13] was 0.967, the normalized growth [14] was 0.785 (active) and the normalized growth [15] was 0.974. For the same compound, the normalized growth [16] was 0.958, the normalized growth [17] was 0.809 (active) and the normalized growth [18] was 1.01. The normalized growth [19] was 0.978, the normalized growth [20] was 0.997 and the normalized growth [21] was 0.373 (active). The normalized growth [22] was 1, the normalized growth [23] was 0.975 and the normalized growth [24] was 0.969. For the same compound, the normalized growth [25] was 0.974, the normalized growth [26] was 0.866 and the normalized growth [27] was 0.986. For the same compound, the normalized growth [28] was 0.909 and the normalized growth (S. cerevisiae strains, strain wild type, active compounds read low) was 0.925.
For `O=C(NC1CCCCC1)N1CCN(c2ncccc2C(F)(F)F)CC1`, the normalized growth [3] was 1.01, the normalized growth [4] was 0.994 and the normalized growth (S. cerevisiae deletion strains, locus YCL061C, strain MRC1, active compounds read low) was 0.984. It also gave a normalized growth [1] of 0.998, a normalized growth [5] of 0.982 and a normalized growth [6] of 0.978. For the same compound, the normalized growth [7] was 0.998, the normalized growth [8] was 1 and the normalized growth [2] was 0.994. The normalized growth [9] was 1.01, the normalized growth [11] was 0.979 and the normalized growth [12] was 0.99. The normalized growth [13] was 0.989, the normalized growth [14] was 1.01 and the normalized growth [15] was 0.987. For the same compound, the normalized growth [16] was 0.996, the normalized growth [17] was 0.993 and the normalized growth [18] was 1.01. For the same compound, the normalized growth [19] was 0.991, the normalized growth [20] was 0.988 and the normalized growth [21] was 0.851. It also gave a normalized growth (S. cerevisiae deletion strains, locus YNL128W, strain TEP1, active compounds read low) of 0.986, a normalized growth [22] of 0.988 and a normalized growth [23] of 0.986. For the same compound, the normalized growth [24] was 1, the normalized growth [25] was 1 and the normalized growth (S. cerevisiae deletion strains, locus YOL006C, strain TOP1, active compounds read low) was 0.966. For the same compound, the normalized growth [26] was 1.01, the normalized growth [27] was 0.985 and the normalized growth [28] was 1.01.
`COc1ccccc1N1CCN(C(=O)C(C)Nc2ccccn2)CC1` (stereo unspecified) gave a normalized growth [3] of 0.994, a normalized growth [4] of 1 and a normalized growth [1] of 0.985. It also gave a normalized growth [6] of 0.986, a normalized growth [7] of 1.01 and a normalized growth [8] of 0.986. It also gave a normalized growth [2] of 0.952, a normalized growth [9] of 1.01 and a normalized growth [10] of 0.994. For the same compound, the normalized growth [11] was 1, the normalized growth [12] was 1.02 and the normalized growth [14] was 0.997. For the same compound, the normalized growth [15] was 0.996, the normalized growth [16] was 1.04 and the normalized growth [17] was 0.996. It also gave a normalized growth [18] of 0.984, a normalized growth [19] of 0.999 and a normalized growth [20] of 1.04. The normalized growth [21] was 1.09, the normalized growth [22] was 1.02 and the normalized growth [23] was 0.997. For the same compound, the normalized growth [24] was 0.999, the normalized growth [25] was 1 and the normalized growth [26] was 1.01. The normalized growth [27] was 1.24 [resistant] (active) and the normalized growth [28] was 1.
